The list is not random: actives were taken first. Their share in the collection is about 12%.
L3MBTL1 inh = inhibitors of human L3MBTL1; AlphaScreen L3MBTL1–H3K9me1 peptide binding; Potency, µM (series often up to 57.1 µM), usual class: inhibitors; 230,000 tested, 0.66% active; AID 485360; note: nearly all actives have a fitted effect of over 60% in size
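AlphaScreen proximity signal between nickel-chelate acceptor and streptavidin donor beads (final 10 ug/mL) reports binding of 50 nM L3MBTL1 to 75 nM biotin-H3 K9me1 peptide; complex incubated with compounds 30 min at room temperature; cefsulodin titration as control.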
HP1b binding inh = blocks HP1-beta chromodomain binding to methylated histone tails; 390,000 tested, 0.56% active; AlphaScreen HP1-beta / biotin-H3K9me3 peptide binding; P83916; Potency, µM (titrated, usually from 114 µM), most hits filed as inhibitors; note: nearly all actives have a fitted effect of over 70% in size
Target sequence (P83916 whole entry, looked up): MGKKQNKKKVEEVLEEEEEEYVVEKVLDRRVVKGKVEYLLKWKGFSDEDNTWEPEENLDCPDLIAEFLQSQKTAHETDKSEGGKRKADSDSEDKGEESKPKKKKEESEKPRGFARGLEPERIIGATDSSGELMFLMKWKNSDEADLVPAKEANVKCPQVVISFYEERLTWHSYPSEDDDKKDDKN
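HP1-beta protein (50 nM final) preincubated 30 min at room temperature with biotinylated H3(1-18)K9me3 peptide (50 nM) in PBS pH 7.4, 0.01% Tween-20, then compound added for 30 min. AlphaScreen streptavidin donor/nickel chelate acceptor beads (10 ug/mL final), 30 min dark, luminescence read.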
BAZ2B block = BAZ2B (human) inhibition; Potency, µM (highest dose often 114 µM), actives largely listed as inhibitors; 360,000 tested, 4.4% active; AlphaScreen BAZ2B-H3K14Ac peptide displacement; AID 504333; note: nearly all actives have a fitted effect of over 60% in size
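BAZ2B 50 nM plus b-H3(5-23)K14Ac 50 nM, PBS pH 7.4/0.01% Tween-20, 30 min RT; compound added (max 110 uM), 30 min RT; streptavidin donor/Ni-chelate acceptor beads 10 ug/mL final, 20 min dark; AlphaScreen read.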
Sfp PPTase inh = inhibitors of Bacillus subtilis Sfp phosphopantetheinyl transferase. Potency, µM, usual class: inhibitors. Biochemical Sfp PPTase activity, qHTS. Q9F4F7. 310,000 tested, 3.5% active;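 note: the enzyme is Sfp with the accession as filed and its product quenches rhodamine fluorescence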
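Fluorescence-quenching assay with 15 nM Sfp, 5 uM rhodamine-CoA and 12.5 uM BHQ-2-labelled ybbR peptide in pH 7.6 Hepes/MgCl2 buffer. Enzyme was pre-incubated with compound for 15 min at room temperature. Rate was taken from the 30-min fluorescence change (525/598 nm).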
JMJD2A Tudor = blocks the human JMJD2A Tudor domain; Potency, µM (titrated, usually from 114 µM), actives largely listed as inhibitors; O75164; 390,000 tested, 4.4% active; AlphaScreen JMJD2A-Tudor / H3K4me3 peptide binding; note: nearly all actives have a fitted effect of over 50% in size
G9a inh = blocks human histone lysine methyltransferase G9a. G9a H3K9 monomethylation, AlphaScreen, 2 h. Potency, µM (top dose mostly 102 µM), actives largely listed as inhibitors. 350,000 tested, 8.8% active; note: nearly all actives have a fitted effect of over 75% in size
Target sequence (Q96KQ7 913-1193 limits assumed): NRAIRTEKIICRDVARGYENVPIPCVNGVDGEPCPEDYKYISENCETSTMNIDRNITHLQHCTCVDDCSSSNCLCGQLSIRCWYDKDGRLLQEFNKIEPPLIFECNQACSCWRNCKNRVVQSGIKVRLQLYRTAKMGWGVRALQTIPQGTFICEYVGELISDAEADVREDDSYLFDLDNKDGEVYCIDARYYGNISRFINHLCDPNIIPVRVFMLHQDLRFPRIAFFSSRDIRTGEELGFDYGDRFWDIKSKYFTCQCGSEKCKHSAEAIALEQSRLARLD
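AlphaScreen read-out: biotin-H3K9 peptide (500 nM) methylation by 20 nM enzyme with 20 uM SAM, 2 h at room temperature after 15 min compound preincubation; anti-monomethyl H3K9 antibody plus donor/acceptor beads, 10 min dark.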
A number is an active result; 0 = inactive; ? = inconclusive; - = no result shown; [ ] = dose if it differs, or a comment. Calls come from the whole dose curve; as a rule, active = well fitted curve in the direction sought with a large enough effect; inconclusive = small, poorly fitted or top-dose-only effect, or another doubt; inactive = no such curve, though single readings can be large; an effect the other way counts as inactive or inconclusive.

SMILES | L3MBTL1 inh | HP1b binding inh | BAZ2B block | Sfp PPTase inh | JMJD2A Tudor | G9a inh
COc1ccc(/C=C/C(=O)Nc2nc(-c3cccs3)ns2)cc1 | - | 0 | 0 | - | 0 | 0
COc1ccc(C2c3c(nc(CCc4ccccc4)[nH]c3=O)Oc3ccc4ccccc4c32)cc1OC (centres undefined) | - | - | - | - | 0 | -
O=c1/c(=C/c2ccco2)sc2n1CN(c1ccccc1)CN=2 | - | 0 | 0 | 0 | 0 | 13µM
Cc1cccc(-n2ccnc2SCC(=O)Nc2cccc(S(=O)(=O)NC3=NCCC3)c2)c1C | 0 | 0 | 0 | - | 0 | 39.8µM
CC[C@]12c3[nH]c4cc(-c5ccco5)ccc4c3CCN1C(=O)[C@@H](CC(=O)NCc1ccco1)C[C@@H]2C(=O)N1CCN(C(=O)c2ccco2)CC1 | 35.5µM | 0 | - | - | ? | -
COc1ccc(CCN2CCCC(CN(C)C(=O)c3ccoc3)C2)cc1 (centres undefined) | - | 0 | 0 | 0 | 0 | 0
Cc1ccc(CNC(=O)C2CCN(S(=O)(=O)c3ccc4[nH]c(=O)ccc4c3)CC2)cc1 | - | 0 | 0 | - | 0 | 0
OC(COC(c1ccc(Cl)cc1)c1ccc(Cl)cc1)CN1CCCC1 (centres undefined) | - | 0 | 0 | 0 | 0 | 0
O=c1c(-c2cc(F)cc(F)c2)nc2cncnc2n1C1CC1 | - | - | - | 0 | - | 0[0.501 µM]
C=CCSc1nnc(C)c(/C=C/Nc2ccc(Cl)cc2)n1 | 0 | 0 | 0 | 0 | 39.8µM | ?
C=CCC1NCCc2c(Br)cccc21 (centres undefined) | 0 | 0 | 0 | 0 | 0 | 22µM
Cc1c(Cl)cccc1NC(=O)CCOc1ccccc1 | - | 0 | 0 | - | 0 | ?
O=C(C1CCC(CNS(=O)(=O)c2cccc3cccnc23)CC1)N1CCCC1 (centres undefined) | 0 | 0 | 0 | 0 | 0 | 0
NC(=O)c1ccc(SCC(=O)OCC(=O)N2CCN(C(=O)c3ccco3)CC2)c([N+](=O)[O-])c1 | ? | 0 | 0 | - | 0 | 56µM
COc1ccc(CC(=O)Nc2nc3c(s2)CC(C(C)(C)C)CC3)cc1 (centres undefined) | - | 0 | 0 | - | 0 | 0
COc1ccc(NC2CCCN(C(=O)COc3ccc(C)cc3)C2)cc1 (centres undefined) | - | 0 | ? | 0 | ? | 15.8µM
COc1ccc(-c2nn3c(-c4ccccc4)nnc3s2)cc1 | 0 | 0 | ? | ? | 0 | ?
COc1cc2oc(=O)cc(-c3ccc(-c4cccc(N)c4)cc3)c2c(OC)c1OC | - | - | - | 0 | - | 28µM
CC(C)(C)c1nnc(NC(=O)c2cc(-c3ccccc3)nc3ccccc23)s1 | 0 | 0 | 0 | 20µM | 0 | ?
O=C(/C=C/c1ccc(Br)o1)NC(c1ccccc1)c1ccccc1 | 0 | ? | 0 | 20µM | ? | 18µM
O=c1c(-c2cc(-c3ccccc3)nc3c2COc2ccccc2-3)coc2ccc(Cl)cc12 | - | 0 | 0 | - | 0 | 0
COc1ccc(C(=O)NCc2ccc3c(c2)CCN3C(=O)c2ccncc2)cc1 | - | 0 | 0 | - | 0 | 0
COc1ccccc1CNC(=O)c1cn(C)c(=O)c2cc(OC)c(OC)cc12 | - | 0 | 0 | 0 | 13µM | 0
COc1cccc(Cn2c(=O)c(-c3ccc(Cl)cc3)nc3cnc(OC)nc32)c1 | - | - | - | 0 | - | 0[0.501 µM]
CC(C)(c1ccccc1)c1ccc(OCCCNCCO)cc1 | - | 0 | 56µM | 0 | 0[11.4 µM] | 0[12.7 µM]
SMILES | L3MBTL1 inh | HP1b binding inh | BAZ2B block | Sfp PPTase inh | JMJD2A Tudor | G9a inh
N#Cc1cc2c(nc1SCC(N)=O)CCCCC2 | - | 0 | 0 | 0 | 0 | 79.4µM
Cc1ccc(OCC(=O)NNC(=O)c2cccnc2)cc1 | 0 | 0 | 0 | 0 | 0 | 79µM
Cn1cccc1C(=O)N1CCC2(CCCN(c3ccccc3)C2)CC1 | - | - | - | 0 | - | 0[12.7 µM]
CCOC(=O)c1nc2cc3n(c(CC(C)C)c-2c1C)CC(C)=C3C | 0 | 0 | ? | 0 | ? | 3.2µM
Cn1c(=O)c2c(nc(NCC3CCCC(CN)C3)n2Cc2ccc(Cl)cc2Cl)n(C)c1=O (centres undefined) | - | 0 | 0 | 0 | 0 | 0
CCCCNC(=O)N(C)c1nc2ccccc2s1 | 0 | 0 | 0 | 0 | 0 | 50µM
CCc1ccccc1NC(=O)c1ccc2c(c1)nnn2C1CCCC1 | - | 0 | 0 | - | 0 | 0
Nc1c(-c2ccncc2)cc[nH]c1=O | - | - | - | - | 0 | -
N=c1n(CC(=O)c2ccc(Br)s2)c2ccccc2n1Cc1ccccc1 | 0 | 0 | 0 | 14.1µM | 0 | ?
COC(=O)/C=C1\N/C(=N\c2nc(C)cc(C)n2)N(c2ccc(C)c(C)c2)C1=O | 0 | 0 | 0 | 0 | 28µM | ?
CC(=O)c1nc(N2C(=O)CC(Cc3cc(C)cc(C)c3)C2=O)sc1C (centres undefined) | 0 | 0 | 0 | 0 | 0 | 45µM
CSc1nc(N(CCO)CCO)c2sc3nc(-c4ccco4)c4c(c3c2n1)CCC4 | 2.5µM | 11µM | ? | 18µM | 0[11.4 µM] | 13µM
Cc1ccc(S(=O)(=O)c2nc(-c3ccccc3)oc2N2CCCC2)cc1 | 0 | ? | ? | - | 28.2µM | 1.26µM
O=C(Nc1ccccc1Cl)c1cnccn1 | 0 | 0 | 0 | 0 | 0 | 0
CCn1c(=O)cc(OCC(=O)NCc2ccccc2OC)c2ccccc21 | - | 0 | ? | - | 0 | 0
CCN(Cc1ccccc1)c1ccccc1 | - | 0 | - | - | 0 | -
CC(C)Cc1csc(NC(=O)c2ccc(Br)cc2)c1C(=O)O | 0 | 0 | 0 | 0 | 0 | 0
CCc1ccc(CNc2ccc3c(c2)ncn3C)cc1 | 0 | ? | 45µM | 0 | ? | 3.2µM
C=CCN1C(=O)S/C(=C/c2ccsc2)C1=O | 0 | 0 | 0 | 0 | 0 | 0
Cc1ccc(-c2ccc(/C=C3\C(=O)ON=C3c3ccccc3)o2)c([N+](=O)[O-])c1 | 0 | 0 | 10µM | 22µM | 22µM | 0[0.501 µM]
Cc1oc2ncn(C)c(=O)c2c1C(=O)N1CCN(c2ccccc2)CC1 | - | 0 | 0 | - | 0 | 0
CCCOc1ccc(/C=c2\sc3nc(-c4ccco4)nn3c2=O)cc1OCC | 0 | 0 | 0 | 0 | ? | ?
CC(C)(C)c1nc(SCC(=O)N2CCCC2)c2ccccc2n1 | 0 | 0 | 0 | 0 | 0 | 50µM
CC(C)C(OC(=O)c1cccs1)C(=O)NCc1ccco1 (centres undefined) | - | 0 | 0 | 0 | 0 | 0[12.7 µM]
CCCC(=O)Nc1cc(C)c(NC(=O)c2ccccn2)cn1 | 0 | 0 | 50µM | ? | ? | 7.9µM
N#CCCn1c(=O)c(-c2ccc(F)cc2)nc2cnc(N3CCNCC3)nc21 | - | - | - | 0 | - | 0[0.501 µM]
Cc1cc(-c2n[nH]c(=S)n2Cc2ccco2)nn1C | 0 | 0 | 0 | 0 | 6.31µM | 8.91µM
CS(=O)(=O)N1CCN(c2ccc([N+](=O)[O-])c(NCc3ccc(Cl)cc3)c2)CC1 | 0 | 0 | ? | 0 | 89µM | 0

Compound activity deposited in PubChem by National Center for Advancing Translational Sciences (NCATS).
